What follows are sequences tested against KLF9 (assay: pooled miR-30 sensor sort-seq; sequence = guide strand). Settings: shRNA.
Further: reference of the scale not given here.

Sequence | sensor-assay potency score (higher = more potent)
TTAGTGTTCAATGAACTCTAGT | -0.32
TATCTTGATATAGTAAATCTAA | -0.625
TTAATCTCAAAAGTTAACGTGA | 0.201
TTCTGTACTTAGTGTAACCTTT | -0.287
TAAACAAAAATTACTATCCTGC | 0.0439
TTCTTTCTTTTTAAACACCTGC | -0.453
TTCTGTAATTGTAACTACCAAA | -0.904
TTACAAGTTAGCAAGTTGCTAG | -0.0943
TTGATCTTAGGCTACAATGTGC | -0.659
TTAAACAGTTGTAAAGATCAGT | -0.0225
TTGTCTTTCACTGACTTTGCTT | -0.214
TTTATATCCATCTAAGTGCTTG | -0.361
TTCGATCGCTTGATCATGCTGG | 0.623
TTCAGGTCCAACAAGCTCTTGG | -0.253
TAACTTATTCATCCTCTGCATT | -0.919
TACAGTGTTACAGATCATCTGA | 0.728
TTCACCTGTATGCACTCTGTAA | -0.85
TTTAGATGACAGATCATGCTGG | 0.459
TAGTAGTCCTATTTGAACCATA | -0.845
TTTCTCGTGAGAAAACACTTTC | -0.637
TCTACATAACTCTTGCACCTGA | -0.302
TTGCAAAACACTACCCTCCTTC | -0.0123
TTAAACACCTGCAATAGTCTTT | 0.257

Each sequence was assayed against KLHL20 in the same assay as above. Settings: shRNA.

Sequence | sensor-assay potency score (higher = more potent)
TCTCCTGTAAACATAGCTCGGA | -0.114
TTGTTCTTCACTGCGAACGTTT | -0.688
TCATCTACCAAGTCTCTGCATT | -0.755
TTGTTTGTATAAAAGAACCAAG | -1.24
TATGTTGGGTGAACTTGTCTGC | 0.299
TTCTTCATCACTTTTGATGAGG | -0.804
TTTGTCTATGAATACAATGAGG | -1.57
TTGAAAATTATTGTGCATCTTG | -0.295
TTGAACACTTGTTCTTCACTGC | 0.569
TAATTGAGGACGTCTTTCCTGA | 0.0524
TACAGCATAGATCATGTCCTGA | 0.298
TACATTTTGCATACCTACCTTT | -0.113

What follows are sequences tested against KLHL24 in the same assay as above. Settings: shRNA.

Sequence | sensor-assay potency score (higher = more potent)
TATGAATAGTCACACAGCCATG | -1.71
TATCTATGAATAGTCACACAGC | -1.1
TTTACCATTACACACAGACATA | -1.69
TTTTGTGACGCCATCTGCCTTT | -0.286
TATCAGAACAAGTATTATCATC | -1.27

— the OligoGym collection
